# Screens as filed in PubChem.
# Sampled rows, rich in hits. Any-hit rate of the full collection: about 5.8%.
# ALOX12 inh: inhibitors of human 12S-lipoxygenase ALOX12 | P18054 | purified 12hLO, xylenol orange hydroperoxide absorbance | Potency, µM (series often up to 108 µM), for the others: at the top dose activity change, negative = inhibition, most hits filed as inhibitors | 580,000 tested, 1.1% active; further: on the % scale 0 is the no-effect control and ±100 the full control effect
# Target sequence (P18054 whole entry, looked up): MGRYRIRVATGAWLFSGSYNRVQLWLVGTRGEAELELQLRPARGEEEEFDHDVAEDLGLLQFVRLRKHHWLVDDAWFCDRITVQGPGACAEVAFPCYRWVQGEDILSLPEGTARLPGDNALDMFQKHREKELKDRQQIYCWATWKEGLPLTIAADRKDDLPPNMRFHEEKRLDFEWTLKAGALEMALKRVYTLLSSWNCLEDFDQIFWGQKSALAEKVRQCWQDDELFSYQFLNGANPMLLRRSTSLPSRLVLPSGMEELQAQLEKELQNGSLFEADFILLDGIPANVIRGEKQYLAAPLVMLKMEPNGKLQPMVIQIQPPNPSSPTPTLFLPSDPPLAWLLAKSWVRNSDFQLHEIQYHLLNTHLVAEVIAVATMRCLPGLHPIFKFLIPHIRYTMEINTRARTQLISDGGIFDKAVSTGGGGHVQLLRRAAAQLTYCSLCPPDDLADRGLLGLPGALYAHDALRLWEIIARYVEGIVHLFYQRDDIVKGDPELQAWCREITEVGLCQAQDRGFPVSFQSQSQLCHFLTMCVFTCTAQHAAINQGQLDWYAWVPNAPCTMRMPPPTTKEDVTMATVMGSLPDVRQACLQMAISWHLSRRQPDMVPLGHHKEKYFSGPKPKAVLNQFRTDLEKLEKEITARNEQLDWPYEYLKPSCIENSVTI
#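 Purified human 12hLO at 150 nM in 25 mM Hepes, 0.01% Triton X-100, pH 7.0, preincubated 15 min at room temperature with compound. Reaction started with 40 uM arachidonic acid, 30 min at room temperature. Hydroperoxide measured by Fe-xylenol orange, 573/405 nm absorbance ratio.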
# MCF10A rerep: induces DNA re-replication in MCF 10a normal breast cells | Potency, µM (highest dose often 46.1 µM), for the others: at the highest dose activity, positive = re-replication, hits mostly activators | MCF 10A DNA re-replication, Hoechst nuclear intensity, 48 h | 350,000 tested, 2.9% active | AID 624296; further: % of control where 0% means no effect; nearly all actives have a fitted effect of over 50% in size
# SW480 rerep: inducers of DNA re-replication in SW480 colon cancer cells; SW480 DNA re-replication, Hoechst DNA content imaging, 48 h; Potency, µM (top dose mostly 46.1 µM), for the others: at the highest dose re-replication activation, hits mostly activators; 340,000 tested, 1.8% active; further: % of control where 0% means no effect; nearly all actives have a fitted effect of over 55% in size
#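 Hoechst fluorescence of nuclei (405 nm excitation, 500-530 nm emission) measured by plate-scanning imager after 48 hr compound exposure at 37 C; re-replication scored as increased number of nuclei with elevated intensity.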
# KB-3-1 tox: kills parental KB-3-1 adenocarcinoma cells; KB-3-1 viability, CellTiter-Glo ATP luminescence, 72 h; Potency, µM (doses to about 46.1 µM), hits mostly cytotoxic; 400,000 tested, 1.4% active; further: on the % scale 0 is the no-effect control and ±100 the full control effect; nearly all actives have a fitted effect of over 60% in size
#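 Cytotoxicity measured as CellTiter-Glo luminescence after 72 h at 37 C. Compound titrations were pinned onto drug-naive KB-3-1 parental adenocarcinoma cells grown in DMEM with 10% FBS, and normalized data fitted to concentration-response curves.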
# PINK1 expr mod: modulators of PINK1 expression | PINK1 immunofluorescence, high-content cytometry, 24 h | Potency, µM (doses to about 76.6 µM), inactives show at the top dose activation (PINK1 increase), actives largely listed as activators | AID 624263 | 410,000 tested, 0.2% active; active means well fitted activation curve with a large enough effect; inconclusive means small, poorly fitted or top-dose-only effect; cell line not stated here; further: % of control where 0% means no effect; nearly all actives have a fitted effect of over 65% in size
#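 Measures PINK1 amount and localization on or inside mitochondria by immunofluorescence. Stable cells get compounds at 5 concentrations for 24 hours before fixation and staining; CCCP controls included.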
# KB-V1 MDR tox: kills drug-selected multidrug resistant KB-V1 cells; KB-V1 MDR cells viability, CellTiter-Glo, 72 h; Potency, µM (doses to about 46.1 µM), actives largely listed as cytotoxic; 400,000 tested, 3.4% active; AID 1347076; further: on the % scale 0 is the no-effect control and ±100 the full control effect; nearly all actives have a fitted effect of over 60% in size
#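 Cytotoxicity toward P-gp-expressing KB-V1 cells was determined as loss of CellTiter-Glo luminescence after 72 h at 37 degrees C. Compounds were tested in quantitative HTS format across a concentration range, with curves fitted to normalized data.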
# An asterisk follows results filed as active; i = inactive; ? = inconclusive; / = no result shown; ! = repeats disagree; [ ] = another dose, or the depositor's remark. Unless noted, the call rests on the fitted dose curve; in most records, active means well fitted curve in the direction sought with a large enough effect; inconclusive means small, poorly fitted or top-dose-only effect, or another doubt; inactive means no such curve, though single readings can be large; an effect the other way counts as inactive or inconclusive. Potency means the concentration at half of the fitted maximal effect.
SMILES,ALOX12 inh,MCF10A rerep,SW480 rerep,KB-3-1 tox,PINK1 expr mod,KB-V1 MDR tox
COc1cc2c(cc1OC)C1=C(C#N)CN(C3CCCCC3)CN1CC2,39.8µM*,2.9%,1.0%,i,2.4%,20.6µM*
Cc1ccc(NC(=O)c2ccc(Cl)cc2[N+](=O)[O-])nc1,-29.8%,?,3.66µM*,5.8µM*,7.4%,?
CNC(=O)NC(=O)CN(Cc1ccc(C#N)cc1)Cc1cccc(F)c1,6.1%,/,/,/,/,/
CC(=O)c1cccc(Oc2ccc(C#N)c(C#N)c2)c1,-15.0%,/,/,/,/,/
Cc1cc(C)c(CNC(=O)c2cc(-c3ccccc3C)cc3c2OCCN3C)c(=O)[nH]1,112µM*,/,/,/,/,/
C=CCNC(=S)Nc1ccc(F)cc1Cl,53.4%,/,/,/,/,/
Cc1ccc(C(=O)c2ccccc2C(=O)OCCOc2ccc(Cl)cc2Cl)cc1,-5.3%,/,/,/,/,/
CCCC(CCC)C(=O)NCc1nnnn1-c1ccc(OCC)cc1,6.5%,/,/,/,/,/
CCN(CC(=O)Nc1ccc(OC)cc1)C(=O)Cc1coc2cc(C)c(C)cc12,203.4%,-0.6%,-0.7%,i,0.0%,16.4µM*
CCNC(=O)Nc1cc(S(=O)(=O)Nc2ccc(OC)cc2)ccc1N1CCOCC1,/,-4.3%,-4.1%,i,-1.3%,i
Cc1cn2nc(C(=O)N3CCC(NC(=O)c4ccc(C)s4)CC3)cc2c(=O)[nH]1,5.4%,/,/,/,/,/
COc1cc2cc(c1Cl)N(C)C(=O)CC(OC(=O)C(C)N(C)C(C)=O)C1(C)OC1C(C)C1CC(O)(NC(=O)O1)C(OC)C=CC=C(C)C2 (centres undefined),0.4%,?,?,?,16.6%,0.461µM*
Cc1ccc(C)c(/C=C/C(=O)c2ccc(O)cc2)c1,-21.8%,/,/,/,/,/
O=c1c2ccccc2nc(/C=C/c2ccccc2)n1CCc1ccccc1,0.4%,-3.0%,0.2%,i,0.8%,i
O=C(Nc1cccc(S(=O)(=O)N2CCCCC2)c1)c1ccc(S(=O)(=O)C(F)F)cc1,-2.9%,1.8%,-3.4%,?,-0.2%,7.31µM*
CC(=O)c1cccc(NC(=O)c2sc3nc4n(c(=O)c3c2C)CCCC4)c1,-2.0%,4.4%,9.2µM*,i,10.0%,i
CC1(C)Cc2c(ccc3ccccc23)C(=O)N1,-14.8%,11.3%,8.4%,i,-2.1%,i
Cc1ccc(Oc2ccc(S(=O)(=O)N3CCOCC3)cc2C(N)=O)c(-n2nc3ccccc3n2)c1,0.0%,4.61µM*,5.17µM*,6.51µM*,2.7%,18.4µM*
CC(C)(C)N(NC(=O)Nc1ccc(Cl)c(Cl)c1)C(=O)c1ccccc1,-34.5%,?,-3.3%[9.22 µM],?,?,23.1µM*
Cc1nc(Sc2ccc(Br)cc2)c(C#N)c(C)c1[N+](=O)[O-],25.1%,20.6µM*,18.4%,?,-3.5%,?
O=C1CCN(Cc2ccccc2)CCCC(c2nc(-c3cnccn3)no2)CCN1 (centres undefined),82.2%,/,/,/,/,/
C=CC12C=CC=CN1C(C(=O)OC)=C(C(=O)OC)C(C(=O)OC)=C2C(=O)OC (centres undefined),1.0%,-10.0%,-89.9%,i,-2.5%,18.4µM*
COc1cc2nc(NCCCN3CCN(C)CC3)n3nc(-c4ccccc4)nc3c2cc1OC,0.0%,13µM*,?,?,-1.3%,?
CCOC(=O)[C@H]1[C@H]2COc3ccc(OC)cc3[C@@H]2N2C(=O)c3ccccc3NC(=O)[C@@]12C,0.3%,?,10.1%,i,0.0%,i
CN1C(=O)/C(=C\c2cc(N=Nc3ccccc3)ccc2O)SC1=S,88.0%,2.91µM*,-0.6%,?,39.8µM*,?
COc1ccc(CNc2cccc(C(=O)O)c2C)c(OC)c1,-2.7%,/,/,/,/,/
COc1cccc(C2CC(=O)Oc3c2c(=O)[nH]c2ccccc32)c1 (centres undefined),-0.5%,/,/,/,/,/
